# Data from PubChem BioAssay (EPA / NIEHS).
# Active and inactive are the calls of the source. The calls were made as follows: active = hit-call score of the fitted dose curve at least 0.9, where 1 is the maximum; inactive = score below 0.9.
# Key:
# [1] = read-out: Interleukin-8 (IL8), CXCL8 (gene 3576); assay: BSK_3C_IL8: BioMAP Diversity Plus: 3C Assay for Interleukin-8 (IL8) Biomarker Activity (AID 2283020); conditions: primary human endothelial cells (HUVEC); actives raise or lower the signal
# Summary of the method: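 Human vascular endothelial cells (umbilical vein) in the 3C system; IL-8 level detected by ELISA at 24 h post-dose, with DMSO as baseline.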
# [2] = read-out: Monokine induced gamma interferon (MIG), CXCL9 (gene 4283); assay: BSK_3C_MIG: BioMAP Diversity Plus: 3C Assay for Monokine induced gamma interferon (MIG) Biomarker Activity (AID 2283021); conditions: primary human endothelial cells (HUVEC); actives raise or lower the signal
# Summary of the method: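 After 24 h of treatment, human umbilical vein endothelial cultures (3C system) had their MIG biomarker level determined by ELISA, with DMSO serving as negative control.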
# [3] = BSK_3C_SRB: Viability Assessment in the BioMAP Diversity Plus: 3C Assay (AID 2283023); conditions: primary human endothelial cells (HUVEC);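 also: fitted both ways against DMSO so a hit may be signal rise or drop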
# Summary of the method: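 Primary human umbilical vein endothelial cells in the 3C system were read 24 h after compound dosing. Total protein was stained with 0.1% sulforhodamine B after 10% TCA fixation and read at 560 nm, with bidirectional fitting against DMSO as baseline.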
# [4] = read-out: Matrix Metallopeptidase 1 (MMP1), MMP1 (gene 4312); assay: BSK_BE3C_MMP1: BioMAP Diversity Plus: BE3C Assay for Matrix Metallopeptidase 1 (MMP1) Biomarker Activity (AID 2283024); conditions: primary human bronchial epithelial cells; actives raise or lower the signal
# Summary of the method: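 Dose cells, wait 24 h, run MMP1 ELISA; cells are human bronchial epithelial primaries. Both increases and decreases relative to DMSO counted.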
# [5] = BSK_3C_Vis: BioMAP Diversity Plus: 3C Assay for Morphology Visualization (AID 2283025); conditions: primary human endothelial cells (HUVEC);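 also: fitted both ways so gain or loss versus DMSO counts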;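 as to AC50: light microscopy image of cell morphology used as background control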
# Summary of the method: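 Endothelial cells from human umbilical vein were treated with test chemicals for 24 h and inspected by light microscopy for changes in cell conformation.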
# [6] = read-out: Pselectin, SELP (gene 6403); assay: BSK_4H_Pselectin: BioMAP Diversity Plus: 4H Assay for Pselectin Biomarker Activity (AID 2283026); conditions: primary human endothelial cells (HUVEC); actives raise or lower the signal
# Summary of the method: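 Human vascular endothelium from umbilical vein; P-selectin measured by ELISA at 24 h post-dose, with cytotoxicity checked by sulforhodamine B total-protein staining in parallel cultures (0.1% SRB after 10% TCA fixation, read at 560 nm).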
# [7] = BSK_4H_SRB: Viability Assessment in the BioMAP Diversity Plus: 4H Assay (AID 2283027); conditions: primary human endothelial cells (HUVEC);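 also: cells exposed to compound for 24 h before staining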;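 as to AC50: curves fitted both ways versus DMSO so AC50 may be loss or gain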
# Summary of the method: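 Absorbance at 560 nm of SRB-stained total protein served as the viability read-out in confluent primary human umbilical vein endothelium 24 h after chemical treatment. Curves were fitted bidirectionally against DMSO as negative control.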
# [8] = BSK_BE3C_SRB: Viability Assessment in the BioMAP Diversity Plus: BE3C Assay (AID 2283028); conditions: primary human bronchial epithelial cells
# Summary of the method: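 Human primary bronchial epithelial cells were exposed to test chemicals for 24 h. Total protein in parallel cultures was then measured by staining with 0.1% sulforhodamine B after 10% TCA fixation, with absorbance read at 560 nm. Activity was fitted bidirectionally against DMSO.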
# [9] = read-out: Thrombomodulin, THBD (gene 7056); assay: BSK_3C_Thrombomodulin: BioMAP Diversity Plus: 3C Assay for Thrombomodulin Biomarker Activity (AID 2283029); conditions: primary human endothelial cells (HUVEC); actives raise or lower the signal
# Summary of the method: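 Thrombomodulin ELISA, human primary HUVEC, 24 h post-dose; data fitted in both directions relative to DMSO.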
# [10] = read-out: Urokinase-type plasminogen activator receptor (uPAR), PLAUR (gene 5329); assay: BSK_4H_uPAR: BioMAP Diversity Plus: 4H Assay for Urokinase-type plasminogen activator receptor (uPAR) Biomarker Activity (AID 2283030); conditions: primary human endothelial cells (HUVEC); actives raise or lower the signal
# Summary of the method: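 Primary human umbilical vein endothelial cells were exposed to chemical for 24 h before cell-surface uPAR was quantified by ELISA. Activity was fitted bidirectionally against the DMSO negative control baseline.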
# [11] = read-out: Vascular endothelial growth factor receptor 2 (Homo sapiens) (UniProt P35968); assay: BSK_4H_VEGFRII: BioMAP Diversity Plus: 4H Assay for Vascular endothelial growth factor receptor 2 (VEGFR2) Biomarker Activity (AID 2283031); conditions: primary human endothelial cells (HUVEC); actives raise or lower the signal
# Summary of the method: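 Primary human umbilical vein endothelial cells in the BioMAP 4H system were dosed with test chemical, and 24 h later VEGFRII was measured by ELISA. Activity was fitted bidirectionally against DMSO as negative control and baseline.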
# [12] = read-out: Human Leukocyte Antigen - DR isotype (HLADR), HLA-DRA (gene 3122); assay: BSK_BE3C_HLADR: BioMAP Diversity Plus: BE3C Assay for Human Leukocyte Antigen - DR isotype (HLADR) Biomarker Activity (AID 2283032); conditions: primary human bronchial epithelial cells; actives raise or lower the signal
# Summary of the method: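 Signal came from an ELISA for HLA-DR in human bronchial epithelial primary cells harvested 24 h after treatment; gain- and loss-of-signal fitting used DMSO controls as reference.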
# [13] = read-out: Vascular cell adhesion molecule 1 (VCAM1), VCAM1 (gene 7412); assay: BSK_4H_VCAM1: BioMAP Diversity Plus: 4H Assay for Vascular cell adhesion molecule 1 (VCAM1) Biomarker Activity (AID 2283033); conditions: primary human endothelial cells (HUVEC); actives raise or lower the signal;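 also: cell-surface VCAM-1 protein measured by ELISA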
# Summary of the method: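 Endpoint derived from bidirectional fitting against DMSO controls of VCAM-1 ELISA signal in umbilical vein endothelial cells sampled at 24 h following treatment.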
# [14] = read-out: Interferon-gamma inducible Protein 10 (IP10), CXCL10 (gene 3627); assay: BSK_BE3C_IP10: BioMAP Diversity Plus: BE3C Assay for Interferon-gamma inducible Protein 10 (IP10) Biomarker Activity (AID 2283034); conditions: primary human bronchial epithelial cells; actives raise or lower the signal
# Summary of the method: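 Using primary human bronchial epithelial cultures, the assay captures IP-10 by ELISA one day (24 h) after exposure. Parallel SRB staining of total protein flags overt cytotoxicity. Fits run bidirectionally relative to DMSO.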
# [15] = read-out: Monokine induced gamma interferon (MIG), CXCL9 (gene 4283); assay: BSK_BE3C_MIG: BioMAP Diversity Plus: BE3C Assay for Monokine induced gamma interferon (MIG) Biomarker Activity (AID 2283035); conditions: primary human bronchial epithelial cells; actives raise or lower the signal;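 also: MIG protein measured by ELISA in BE3C cultures after 24 h of dosing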
# Summary of the method: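 MIG level was determined by ELISA after 24 h chemical treatment of primary human bronchial epithelial cells. Values were fitted bidirectionally with DMSO as the negative control and activity baseline.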
# [16] = read-out: Transforming growth factor beta 1 (TGFb1), TGFB1 (gene 7040); assay: BSK_BE3C_TGFb1: BioMAP Diversity Plus: BE3C Assay for Transforming growth factor beta 1 (TGFb1) Biomarker Activity (AID 2283036;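 also: TGF-b1 protein level measured by ELISA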); conditions: primary human bronchial epithelial cells; actives raise or lower the signal
# Summary of the method: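 In this human primary bronchial epithelial system, an ELISA quantified TGF-b1 one day after dosing. Endpoint changes in either direction were fitted relative to DMSO.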
# [17] = read-out: Plasminogen activator inhibitor-1 (PAI1), SERPINE1 (gene 5054); assay: BSK_BE3C_PAI1: BioMAP Diversity Plus: BE3C Assay for Plasminogen activator inhibitor-1 (PAI1) Biomarker Activity (AID 2283037); conditions: primary human bronchial epithelial cells; actives raise or lower the signal
# Summary of the method: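 PAI-1 biomarker levels in treated human bronchial epithelial cells are determined by ELISA at 24 h. Both increases and decreases relative to DMSO are fitted.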
# [18] = read-out: urokinase plasminogen activator (uPA), PLAU (gene 5328); assay: BSK_BE3C_uPA: BioMAP Diversity Plus: BE3C Assay for urokinase plasminogen activator (uPA) Biomarker Activity (AID 2283038); conditions: primary human bronchial epithelial cells; actives raise or lower the signal;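 also: uPA protein level quantified by ELISA in cell cultures; uPA read one day after compound addition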
# Summary of the method: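 Human primary bronchial epithelial cells were exposed to chemical for 24 h, then uPA levels were measured by ELISA. Responses were fitted bidirectionally against DMSO as negative control and baseline. Parallel SRB staining of total protein gauged overt cytotoxicity.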
# [19] = read-out: Urokinase-type plasminogen activator receptor (uPAR), PLAUR (gene 5329); assay: BSK_BE3C_uPAR: BioMAP Diversity Plus: BE3C Assay for Urokinase-type plasminogen activator receptor (uPAR) Biomarker Activity (AID 2283039); conditions: primary human bronchial epithelial cells; actives raise or lower the signal;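 also: cells exposed to compound for one day before measurement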
# Summary of the method: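 A uPAR ELISA serves as the readout, taken 24 h after treating primary human bronchial epithelial cells. Responses in either direction are fitted against DMSO, which defines baseline activity.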
smiles,measurement,setting,value
CC(C)CC(C)O (stereo not drawn),outcome,[1],inactive
same,outcome,[2],inactive
same,outcome,[3],inactive
same,outcome,[4],inactive
same,outcome,[5],inactive
same,outcome,[6],inactive
same,outcome,[7],inactive
same,outcome,[8],inactive
same,outcome,[9],inactive
same,outcome,[10],inactive
same,outcome,[11],inactive
same,outcome,[12],inactive
same,outcome,[13],inactive
same,outcome,[14],inactive
same,outcome,[15],inactive
same,outcome,[16],inactive
same,outcome,[17],inactive
same,outcome,[18],inactive
same,outcome,[19],inactive
CC1(C)C(=O)N(Cl)C(=O)N1Cl,outcome,[1],inactive
same,outcome,[2],inactive
same,outcome,[3],inactive
same,outcome,[4],inactive
same,outcome,[5],inactive
same,outcome,[6],inactive
same,outcome,[7],inactive
same,outcome,[8],inactive
same,outcome,[9],inactive
same,outcome,[10],inactive
same,outcome,[11],inactive
same,outcome,[12],inactive
same,outcome,[13],inactive
same,outcome,[14],inactive
same,outcome,[15],inactive
same,outcome,[16],inactive
same,outcome,[17],inactive
same,outcome,[18],inactive
same,outcome,[19],inactive
Cn1c(=O)c2[nH]cnc2n(C)c1=O,outcome,[1],inactive
same,outcome,[2],inactive
same,outcome,[3],inactive
same,outcome,[4],inactive
same,outcome,[5],inactive
same,outcome,[6],inactive
same,outcome,[7],inactive
same,outcome,[8],inactive
same,outcome,[9],inactive
same,outcome,[10],inactive
same,outcome,[11],inactive
same,outcome,[12],inactive
same,outcome,[13],inactive
same,outcome,[14],inactive
same,outcome,[15],inactive
same,outcome,[16],inactive
same,outcome,[17],inactive
same,outcome,[18],inactive
same,outcome,[19],inactive
O=c1[nH]cnc2c1ncn2[C@H]1CC[C@@H](CO)O1,outcome,[1],inactive
same,outcome,[2],inactive
same,outcome,[3],inactive
same,outcome,[4],inactive
same,outcome,[5],inactive
same,outcome,[6],inactive
same,outcome,[7],inactive
same,outcome,[8],inactive
same,outcome,[9],inactive
same,outcome,[10],inactive
same,outcome,[11],inactive
same,outcome,[12],inactive
same,outcome,[13],inactive
same,outcome,[14],inactive
same,outcome,[15],inactive
same,outcome,[16],inactive
same,outcome,[17],inactive
same,outcome,[18],inactive
same,outcome,[19],inactive
CCCCN1C(=O)[C@@H]([C@H](O)C2CCCCC2)NC(=O)C12CCN(Cc1ccc(Oc3ccc(C(=O)O)cc3)cc1)CC2,outcome,[1],inactive
same,outcome,[2],inactive
same,AC50,[3],27.3 µM (active)
same,outcome,[4],inactive
same,AC50,[5],39 µM (active)
same,outcome,[6],inactive
same,AC50,[7],23.6 µM (active)
same,outcome,[8],inactive
same,outcome,[9],inactive
same,AC50,[10],20 µM (active)
same,outcome,[11],inactive
same,outcome,[12],inactive
same,outcome,[13],inactive
same,outcome,[14],inactive
same,outcome,[15],inactive
same,outcome,[16],inactive
same,outcome,[17],inactive
same,outcome,[18],inactive
same,outcome,[19],inactive
CC(C)C(=O)Nc1ccc([N+](=O)[O-])c(C(F)(F)F)c1,outcome,[1],inactive
same,outcome,[2],inactive
same,outcome,[3],inactive
same,outcome,[4],inactive
same,outcome,[5],inactive
same,outcome,[6],inactive
same,outcome,[7],inactive
same,outcome,[8],inactive
same,outcome,[9],inactive
same,outcome,[10],inactive
same,outcome,[11],inactive
same,outcome,[12],inactive
same,outcome,[13],inactive
same,outcome,[14],inactive
same,outcome,[15],inactive
same,outcome,[16],inactive
same,outcome,[17],inactive
same,outcome,[18],inactive
same,outcome,[19],inactive
CCCCCCCC1CCC(=O)O1 (stereo not drawn),outcome,[1],inactive
same,outcome,[2],inactive
same,outcome,[3],inactive
same,outcome,[4],inactive
same,outcome,[5],inactive
same,outcome,[6],inactive
same,outcome,[7],inactive
same,outcome,[8],inactive
same,outcome,[9],inactive
same,outcome,[10],inactive
same,outcome,[11],inactive
same,outcome,[12],inactive
same,outcome,[13],inactive
same,outcome,[14],inactive
same,outcome,[15],inactive
same,outcome,[16],inactive
same,outcome,[17],inactive
same,outcome,[18],inactive
same,outcome,[19],inactive
